Measurements reported in the supplement of paper PMC6555819.

Tests used:
Assay in all cases: PBM binding z-score (relative to random genomic background probes); higher = stronger binding; sequences stand for … in GC…GCGATTGACAGCGTAGAATGAAGG
[1] = system: RARb homodimer (NR concentration 270 nM)
Outline: (§1)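 Ligand-free nuclear receptor dimers were bound for 1 h to custom Agilent 4×180K protein-binding microarrays. Detection used antibodies against each partner (one per run). Binding z-scores rest on regression-normalized fluorescence, with random background probes as the reference.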

[2] = system: RARg:RXRa (NR concentration 270 nM, RXRa partner concentration 90 nM)
Outline: as §1

[3] = system: RARg homodimer (NR concentration 270 nM)
Outline: as §1

[4] = system: RXRa DBDmut IVT, anti-RXR (DBD mutation: RXRa K156A/R161A, NR concentration 90 nM)
Outline: as §1

[5] = system: RXRa homodimer (NR concentration 180 nM)
Outline: as §1

[6] = system: THRa:RXRa (NR concentration 90 nM, RXRa partner concentration 90 nM)
Outline: as §1

[7] = system: THRa homodimer (NR concentration 90 nM)
Outline: as §1

[8] = system: VDR homodimer (NR concentration 270 nM)
Outline: as §1

GGAACGAGGGCAAAGTTGATAACATCTGTCGACG
PBM binding z-score [1]: 1.21 | PBM binding z-score [2]: 2.19 | PBM binding z-score [3]: 1.97 | PBM binding z-score [4]: 2.93 | PBM binding z-score [5]: 1.93 | PBM binding z-score [6]: 1.27 | PBM binding z-score [7]: -0.123 | PBM binding z-score [8]: 1.42

CTCGAAAGGTCGTGCTGAGGTGAGTATACCAAAC
PBM binding z-score [1]: 3.29 | PBM binding z-score [2]: 5.56 | PBM binding z-score [3]: 4.04 | PBM binding z-score [4]: 1.92 | PBM binding z-score [5]: 4.81 | PBM binding z-score [6]: 4.6 | PBM binding z-score [7]: 1.38 | PBM binding z-score [8]: 1.06

CCTCGGTGGACAACAGGAGGTCAGAGCTGCCAGA
PBM binding z-score [1]: 2.99 | PBM binding z-score [2]: 2.06 | PBM binding z-score [3]: 1.73 | PBM binding z-score [4]: -0.87 | PBM binding z-score [5]: 1.64 | PBM binding z-score [6]: 1.97 | PBM binding z-score [7]: 0.341 | PBM binding z-score [8]: 0.396

ACAGACAGGTGAGTGAAGGTAACTCTGCTGGACG
PBM binding z-score [1]: 0.091 | PBM binding z-score [2]: 0.24 | PBM binding z-score [3]: 0.455 | PBM binding z-score [4]: -0.298 | PBM binding z-score [5]: 0.622 | PBM binding z-score [6]: 1.52 | PBM binding z-score [7]: -0.492 | PBM binding z-score [8]: -0.195

TCGAGGAGGTTAGTCGGGGCATTCAGCCAACATA
PBM binding z-score [1]: 1.08 | PBM binding z-score [2]: 0.581 | PBM binding z-score [3]: 0.486 | PBM binding z-score [4]: 0.514 | PBM binding z-score [5]: 0.67 | PBM binding z-score [6]: 2.08 | PBM binding z-score [7]: 0.602 | PBM binding z-score [8]: 1.04

CGAACGGGGGCATGAGTTGATAGCAAATGCCGAT
PBM binding z-score [1]: 1.89 | PBM binding z-score [2]: 3.42 | PBM binding z-score [3]: 3.74 | PBM binding z-score [4]: 3.24 | PBM binding z-score [5]: 2.51 | PBM binding z-score [6]: 3.04 | PBM binding z-score [7]: 1.25 | PBM binding z-score [8]: 3.69

TAGCCTTGGTCATTGGGCCAGTATAGTACGCATC
PBM binding z-score [1]: 0.501 | PBM binding z-score [2]: 0.238 | PBM binding z-score [3]: 0.477 | PBM binding z-score [4]: -0.637 | PBM binding z-score [5]: 0.0749 | PBM binding z-score [6]: -0.206 | PBM binding z-score [7]: -0.231 | PBM binding z-score [8]: -0.72

CCTAGTTGGTCACGGTCACACACGCTATAGGTAC
PBM binding z-score [1]: 2.79 | PBM binding z-score [2]: 1.84 | PBM binding z-score [3]: 2.25 | PBM binding z-score [4]: 1.13 | PBM binding z-score [5]: 0.982 | PBM binding z-score [6]: 1.05 | PBM binding z-score [7]: 1.4 | PBM binding z-score [8]: 0.987

TCTTATAGGTAAAAGGTGAAAGTCGGTGTGGTAA
PBM binding z-score [1]: 1.91 | PBM binding z-score [2]: 2.24 | PBM binding z-score [3]: 0.977 | PBM binding z-score [4]: 1.69 | PBM binding z-score [5]: 3.2 | PBM binding z-score [6]: 1.8 | PBM binding z-score [7]: 0.525 | PBM binding z-score [8]: 0.326

AGAATGAGGTTATACGTAGTTCAGGGAAGAAAGT
PBM binding z-score [1]: 1.63 | PBM binding z-score [2]: 3.82 | PBM binding z-score [3]: 1.45 | PBM binding z-score [4]: 1.54 | PBM binding z-score [5]: 2.57 | PBM binding z-score [6]: 2.55 | PBM binding z-score [7]: 0.588 | PBM binding z-score [8]: 1.61

CCTGCTAGATCAATGGTCAGCTAAAGCAGCTCGC
PBM binding z-score [1]: -0.343 | PBM binding z-score [2]: -0.647 | PBM binding z-score [3]: -0.492 | PBM binding z-score [4]: 0.00874 | PBM binding z-score [5]: -0.596 | PBM binding z-score [6]: -0.908 | PBM binding z-score [7]: -1.01 | PBM binding z-score [8]: -0.711

CCTACTGGGCCATTCAGGGGTCATTGATCATATG
PBM binding z-score [1]: 3.95 | PBM binding z-score [2]: 4.69 | PBM binding z-score [3]: 3 | PBM binding z-score [4]: 0.56 | PBM binding z-score [5]: 5.5 | PBM binding z-score [6]: 3.31 | PBM binding z-score [7]: 0.962 | PBM binding z-score [8]: 4.05

CCTCGGAGGACAACAGCAGGTCAGAGCTGCCAGA
PBM binding z-score [1]: 2.46 | PBM binding z-score [2]: 2.16 | PBM binding z-score [3]: 2.22 | PBM binding z-score [4]: 0.024 | PBM binding z-score [5]: 0.692 | PBM binding z-score [6]: 2.01 | PBM binding z-score [7]: 0.482 | PBM binding z-score [8]: 0.0855

CGAACTAGGCCATTGACAGGACAGTGAATAGTAA
PBM binding z-score [1]: 0.319 | PBM binding z-score [2]: 0.281 | PBM binding z-score [3]: 0.586 | PBM binding z-score [4]: 0.349 | PBM binding z-score [5]: 0.0322 | PBM binding z-score [6]: 0.198 | PBM binding z-score [7]: -0.102 | PBM binding z-score [8]: -0.193
